Test results as given in article PMC4336329 (PLoS ONE, 2015).
In all, about 310,000 compounds went through this assay and about 14,000 (4.5%) showed an effect of 50% or more. The effect is printed as a negative number. Shown is part of a subset that was picked to be rich in strong results.

What follows are compounds tested against human ether-à-go-go-related gene (hERG) potassium channel (human, UniProt Q12809) (assay: primary screen, population patch clamp on CHO cells stably expressing hERG; higher = less effect of the substance).
Sequence of human ether-à-go-go-related gene (hERG) potassium channel (Q12809 whole entry, looked up): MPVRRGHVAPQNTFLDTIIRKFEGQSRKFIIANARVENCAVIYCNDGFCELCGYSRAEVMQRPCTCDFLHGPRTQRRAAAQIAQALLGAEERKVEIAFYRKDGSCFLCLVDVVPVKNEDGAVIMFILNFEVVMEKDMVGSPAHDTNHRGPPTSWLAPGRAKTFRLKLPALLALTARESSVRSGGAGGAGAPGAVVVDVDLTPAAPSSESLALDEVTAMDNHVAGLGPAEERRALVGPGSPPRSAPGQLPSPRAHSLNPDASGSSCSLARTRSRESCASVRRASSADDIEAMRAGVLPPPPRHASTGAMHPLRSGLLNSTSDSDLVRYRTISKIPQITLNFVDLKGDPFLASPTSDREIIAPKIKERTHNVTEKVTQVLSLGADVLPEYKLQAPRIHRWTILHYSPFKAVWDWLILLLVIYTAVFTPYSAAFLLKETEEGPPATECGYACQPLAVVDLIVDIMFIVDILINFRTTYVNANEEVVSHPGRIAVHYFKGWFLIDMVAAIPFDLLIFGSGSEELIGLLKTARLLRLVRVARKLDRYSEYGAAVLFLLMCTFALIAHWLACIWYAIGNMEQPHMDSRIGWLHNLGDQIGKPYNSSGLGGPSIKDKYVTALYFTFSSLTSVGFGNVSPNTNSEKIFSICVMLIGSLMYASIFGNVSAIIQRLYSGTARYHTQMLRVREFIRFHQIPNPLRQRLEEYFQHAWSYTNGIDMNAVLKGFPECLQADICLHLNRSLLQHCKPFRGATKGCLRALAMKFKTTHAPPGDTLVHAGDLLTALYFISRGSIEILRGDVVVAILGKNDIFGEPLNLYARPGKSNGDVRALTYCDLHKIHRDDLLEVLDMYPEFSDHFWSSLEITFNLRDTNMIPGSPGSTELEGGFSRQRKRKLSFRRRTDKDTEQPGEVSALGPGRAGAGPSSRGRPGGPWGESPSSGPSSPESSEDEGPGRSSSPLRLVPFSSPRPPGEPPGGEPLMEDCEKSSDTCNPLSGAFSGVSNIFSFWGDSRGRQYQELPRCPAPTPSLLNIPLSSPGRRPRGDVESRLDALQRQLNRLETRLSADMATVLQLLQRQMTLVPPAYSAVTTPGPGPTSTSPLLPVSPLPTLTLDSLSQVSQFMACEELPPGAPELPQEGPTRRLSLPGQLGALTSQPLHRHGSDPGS
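Note: peak tail current of the secondary pulse compared with the same well before compound.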

SMILES	hERG current change (%, negative = inhibition) at 10uM
CSc1sc(C(=O)N2CCc3ccccc32)cc1S(=O)(=O)C(C)C	14.2%
COc1ccc(CCC(C)NCc2cccc(Br)c2)cc1 (stereo not drawn)	-64.6%
Cc1ccc(/C=N\NC(=O)/C(=C\Nc2nccc(C)n2)NC(=O)c2ccccc2)cc1	-9.72%
O=C(c1cccc(S(=O)(=O)N2CCOCC2)c1)N(Cc1ccc(F)cc1)Cc1ccco1	-88.4%
COC(=O)C1=CO[C@@H](O[C@@H]2O[C@H](CO)[C@@H](O)[C@H](O)[C@H]2O)[C@H]2[C@@H]1C(=O)C[C@@H]2C	23.3%
CN1CCN(c2nc(-c3ccc(Cl)cc3Cl)nc3ccccc23)CC1	-73.9%
O=C(COc1ccccc1)OC(C(=O)c1ccccc1)c1ccccc1 (stereo not drawn)	16.5%
Cc1ccccc1NC(=O)CSc1ccc2nnc(-c3ccccn3)n2n1	-23.8%
NNc1nc(-c2ccccc2)c2cc(Cl)ccc2n1	-11.3%
CC(OC(=O)C1CCN(S(=O)(=O)c2ccccc2)CC1)C(=O)Nc1ncc(Cl)cc1Cl (stereo not drawn)	-64%
COc1ccc(-c2cc(N3C(=O)Nc4ccccc4N3O)n[nH]2)cc1OC	3.84%
O=C(NNC(=O)c1cc(Cl)ccc1O)c1ccc(NS(=O)(=O)c2cccs2)cc1	-20.7%
Cc1cc(C)n(CC(=O)c2ccccc2)c(=O)c1C#N	10.9%
O=Cc1ccc2oc3nc4n(c(=O)c3c(=O)c2c1)CCCS4	-35.7%
O=C(CCN1CCN(c2ccccc2)CC1)Nc1ccc(Cl)cc1	-17.9%
CC(C)C(c1nnnn1Cc1ccc(F)cc1)N1CCSCC1 (stereo not drawn)	-20.7%
O=c1cc(N2CCN(c3ccccc3F)CC2)[nH]c(=O)n1-c1ccc(Br)cc1	-16.7%
COc1ccc(CCNCc2ccc(OC)c(OC)c2OC)cc1	-37.6%
CCN1CCN(CCCNC(=O)c2cc3c(s2)-c2ccccc2OC3)CC1	-66.7%
COC(=O)c1cccnc1-n1c(=O)c2cccnc2n(Cc2ccc(Cl)cc2)c1=O	-26.6%
O=C(COC(=O)C1CC2CCCC(C1)C2=O)NC(=O)c1ccc(OC(F)F)cc1 (stereo not drawn)	23.2%
Cc1cccc(NC(=O)CSCC(=O)Nc2ccc(S(=O)(=O)N3CCOCC3)cc2)c1	-5.21%
COc1ccccc1NC(=O)Cn1cncc1-c1ccc([N+](=O)[O-])cc1	2.57%

SMILES	hERG current change (%, negative = inhibition) at 10uM
Cc1ccc(C2=NS(=O)(=O)N(C)C(C(=O)NCc3cccs3)=C2)cc1	-8.57%
CSc1ccccc1OCc1cc(C(=O)NCCCc2ccccc2)no1	12.9%
Cc1ccc(NC(=O)COC(=O)c2cc(=O)c3ccccc3o2)cc1F	12.9%
COc1ccc(NC(=O)COc2ccc(-c3nn(C)c(=O)c4ccccc34)cc2)cc1	18.2%
CCCCCn1nc(C)c(/C=N/NC(=O)c2ccoc2C)c1C	-43.8%
CCN(CC)CC(O)Cn1c(C)c(-c2ccccc2)c2cc([N+](=O)[O-])ccc21.Cl (stereo not drawn)	-65.3%
CCCc1oc(C(=O)O)cc1CN1CCOCC1.Cl	8.54%
O=C(CSc1nc2ccccc2c(=O)n1CC1CCCO1)NCCc1ccccc1 (stereo not drawn)	7.48%
Cn1c(=O)c2cc(S(=O)(=O)NC(C(=O)Nc3cccc(F)c3)c3ccccc3)ccc2n(C)c1=O (stereo not drawn)	-7.01%
Cc1cc(C)c2nc(N3CCC(C(=O)N4CCCC4)CC3)sc2c1	-67.7%
CCOc1ccc2c(c1)C(N(CCN1CCOCC1)C(=S)Nc1ccccc1OC)CC(C)(C)O2 (stereo not drawn)	-24.9%
COc1ccc(S(=O)(=O)N(C)c2ccc(C(=O)NCc3ccncc3)cc2)cc1	-18.8%
O=C(C1CCCN(Cc2ccc3c(c2)OCO3)C1)N1CCCC1.O=C(O)C(=O)O (stereo not drawn)	9.26%
Cc1ccc(S(=O)(=O)N2CCN(c3nc(CN4CCCC4)nc4sc(C)c(C)c34)CC2)cc1	-77.7%
CC(C)C[C@@H](C(=O)N[C@@H](C(=O)O)c1ccccc1)N1C(=O)N2CCc3c([nH]c4ccccc34)[C@@]2(C)C1=O	-6.67%
COc1ccc(CN(Cc2ccccn2)S(=O)(=O)c2ccc(-n3cnnn3)cc2)cc1	-72.7%
CCC(C)N1C(=S)SC(C)(C)C1N(O)C(=O)NC1CCCCC1 (stereo not drawn)	9.19%
CCOc1ccc(C2C3=C(CC(C)(C)CC3=O)N(CC(=O)O)C3=C2C(=O)CC(C)(C)C3)cc1OCC	5.47%
O=C(CSc1nnc(CNC(=O)c2ccccc2)o1)NCc1ccco1	-0.224%
COc1ccc(CCNC(=O)C(C)n2nc(C)c3c(C)n(-c4ccc(C)cc4)nc3c2=O)c(OC)c1 (stereo not drawn)	-58.6%
CCc1cc(=O)oc2c3c(cc(OCC(=O)NCCCOC)c12)OC(C)(C)CC3	8.45%
CCOc1ccc(S(=O)(=O)Nc2ccc(C(=O)NCC(c3ccco3)N3CCCCC3)cc2)cc1 (stereo not drawn)	-25.1%
Cc1ccc(-n2nc(C)c3c(C)c(CCC(=O)O)c(C)nc32)cc1C	30.7%

SMILES	hERG current change (%, negative = inhibition) at 10uM
O=C(Nc1ccccc1Cl)Oc1ccc(Cl)cc1Cl	12.8%
O=C(c1ccccc1[N+](=O)[O-])N1CCCN(C(=O)c2ccccc2[N+](=O)[O-])CC1	-14.8%
O=C(NCCc1cccc(C(F)(F)F)c1)C1CCC(=O)N(C2CC2)C1 (stereo not drawn)	3.12%
CC(C)[C@H](NC(=O)NC1CCCc2ccccc21)C(=O)O (stereo partly drawn)	-68.2%
O=C(Nc1ccc2c(c1)OCO2)c1ccc(N2C(=O)c3ccccc3C2=O)cc1	-5.61%
CCOC(=O)C1CCN(S(=O)(=O)c2cc3c(cc2C)NC(=O)CO3)CC1	-54.9%
O=C(C[n+]1cccc(CNC(=O)c2ccc(OC(F)F)cc2)c1)c1ccccc1.[Cl-]	-14.7%
CCc1ccc(N(CC(=O)NC2CCCCC2)C(=O)CNC(=O)c2ccco2)cc1	-13.6%
COCCN1CN=C(NS(=O)(=O)c2ccc(C)cc2)NC1	16.3%
Nc1nc(NCc2ccccc2)n(-c2ccccc2)n1	14.9%
CSC1=N/C(=C/c2ccc(-n3cncn3)cc2)C(=O)N1	6.6%
COc1cc(Br)cc(CN2CCN(C=O)CC2)c1O	-2.6%
CC1=NN(c2cccc(F)c2)C(=O)/C1=C/c1ccc(N(C)C)cc1	6.38%
CC(C)(CO)C(O)C(=O)NCCCO (stereo not drawn)	11.5%
CC(=O)C(C)n1c(CN(C)Cc2ccccc2)nc2c1c(=O)n(C)c(=O)n2C (stereo not drawn)	-5.4%
CCN(CC)CCN1CCn2c3c(c4cc(C)ccc42)CCCC31.Cl (stereo not drawn)	-76.3%
CCOC(=O)c1cc(CC)sc1/N=C/C1C(=O)CCCC1=O	10.9%
NC(=O)COC(=O)CC(NC(N)=O)c1ccc(Cl)cc1 (stereo not drawn)	17.6%
CNC(=O)/C=C/c1cccc(C(F)(F)F)c1	4.99%
COc1ccc2c(c1)nc(SCC(C)O)n2C (stereo not drawn)	18%
CCCCCCCN1CCC(=O)N(CCO)CC1	-54.3%
Nc1ccc(-c2cnc3ccccc3n2)cc1	0.217%
CSCCC(NC(=O)c1ccc(Cl)cc1Cl)C(=O)OC1CCCCC1=O (stereo not drawn)	-26.7%

SMILES	hERG current change (%, negative = inhibition) at 10uM
Cc1ccc(Cn2c(=N)c(C(=O)NCCN3CCOCC3)cc3c(=O)n4ccccc4nc32)cc1	-63.2%
O=C(NCCNC(=O)c1cccnc1)c1ccc(Br)cc1	14.6%
C=C[C@]1(C)C[C@@H](OC(=O)CSCCN(CC)CC)[C@]2(C)C(C)CC[C@]3(CCC(=O)[C@H]32)[C@@H](C)[C@@H]1O (stereo partly drawn)	-61.9%
COc1cc2c(cc1OC)C1(CCCC1)CNC2C.Cl (stereo not drawn)	-3.04%
COc1ccc(CCNC(=O)COC(=O)c2cc(=O)c3ccccc3o2)cc1	-1.09%
Cc1nn(C(C)C(=O)NCCCN(Cc2ccccc2)C(C)C)c(=O)c2c1sc1ccccc12 (stereo not drawn)	-11.7%
CC(C)OCCCNC(=O)C1CCC(CNS(=O)(=O)c2ccccc2)CC1 (stereo not drawn)	-7.62%
CCCCCCCNC(=O)C1(CC2CC(c3ccc(Cl)cc3)=NO2)CCN(C(=O)C2CCCC2)CC1 (stereo not drawn)	-55.8%
O=C(Cn1cncn1)N/N=C/c1cccc2ccccc12	-4.06%
Cc1ccc(S(=O)(=O)Cc2ccc(C(=O)N3CCCC3)o2)cc1	-6.89%
COc1cc(/C=N/NC(=O)c2ccccn2)ccc1OC(=O)c1ccc(Br)cc1	1.06%
NC(=O)CSC1=Nc2ccccc2C2=NC(CCC(=O)NCc3ccc(F)cc3)C(=O)N12 (stereo not drawn)	15.1%
CCOC(=O)C1=C(C)Nc2nc(SC)nn2C1c1ccc(C(=O)OC)cc1 (stereo not drawn)	5.26%
O=C(Nc1ccc(N2CCOCC2)nc1)c1ccc(C(F)(F)F)cc1	16.6%
COc1ccccc1NC(=O)CN1CCN(CC(=O)Nc2ccc(C)c(F)c2)CC1	-70%
O=C1/C(=C\c2ccc([N+](=O)[O-])cc2)CCc2ccccc21	-6.6%
COc1ccc(CNC(=O)COc2ccc(S(=O)(=O)N3CCCCC3)cc2)cc1	6.5%
CC1(C)CC(N2CCC(=O)NC2=S)CC(C)(C)N1	3.04%
CCOCCCn1c(SCC(=O)Nc2ccccc2)nc2ccccc2c1=O	-29.4%
COc1ccc(OC)c(S(=O)(=O)N2Cc3ccccc3CC2C(=O)Nc2nccs2)c1 (stereo not drawn)	22.2%
Cc1cc(NS(=O)(=O)c2ccc(NC(=O)CSc3nc4ncc(Br)cc4[nH]3)cc2)nc(C)n1	20.8%
